Among the test systems are NCI-H23 lung; NCI-H226 lung; NCI-H322M lung; HOP-62 NSCLC; NCI-H460 lung; HOP-92 NSCLC; NCI-H522 lung; A549/ATCC NSCLC; 786-0 renal; COLO 205 colon.
Common to all, as to assay: NCI-60 one-dose screen, 48 h (100 = growth as untreated, 0 = no growth, -100 = all killed)
Conditions in all cases: 10 µM unless noted

About 83,000 compounds went through this panel and 20% of them were active in at least one assay; those are over-represented in the sample as a whole.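 Each cell line was grown in a 96-well plate and treated with one concentration of compound for 48 hours. Values below 10 were considered active.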 A number with no mark means an inactive call. The source made the active and inactive calls.

As for `Cc1nc(O)cc(=O)[nH]1`, the growth with NCI-H23 lung is 108%; with NCI-H226 lung, 111%; in the assay on NCI-H322M lung, 99.3%; in the assay on HOP-62 NSCLC, 112%; in the assay with NCI-H460 lung, 104%; in the assay on HOP-92 NSCLC, 76.3%. In addition, the growth in the assay on NCI-H522 lung is 103%; in the assay on A549/ATCC NSCLC, 109%; with 786-0 renal, 114%; with COLO 205 colon, 115%.

`NC(=O)NCCO`: the growth in the assay on NCI-H23 lung is 98.9%; in the assay on NCI-H226 lung it was 95%; in the assay on NCI-H322M lung, 109%; with HOP-62 NSCLC it was 102%; with NCI-H460 lung, 104%; with HOP-92 NSCLC it was 111%. For the same molecule, the growth with NCI-H522 lung was 95.2%; with A549/ATCC NSCLC it was 93%; in the assay with 786-0 renal, 107%; with COLO 205 colon, 116%.

Regarding `O=S(Cc1ccccc1)/C(=C/NC(=S)Nc1ccccc1)c1ccccc1` (stereo not given), the growth in the assay with NCI-H23 lung is 89.3%; with NCI-H226 lung, 101%; with NCI-H322M lung, 99.7%; in the assay on HOP-62 NSCLC, 94.9%; with NCI-H460 lung, 107%; with HOP-92 NSCLC, 101%. Also, the growth in the assay with NCI-H522 lung is 77%; in the assay with A549/ATCC NSCLC it was 95.9%; in the assay with 786-0 renal it was 110%; in the assay on COLO 205 colon it was 101%.

`CC(=O)CSc1ncnc2nc[nH]c12`: the growth with NCI-H23 lung is 106%; in the assay on NCI-H226 lung it was 92.1%; with NCI-H322M lung, 115%; in the assay on HOP-62 NSCLC it was 84.8%; in the assay on NCI-H460 lung it was 98.4%; in the assay on HOP-92 NSCLC, 69.6%. Moreover, the growth in the assay on NCI-H522 lung is 72.8%; with A549/ATCC NSCLC it was 87.3%; in the assay on 786-0 renal it was 91.7%; in the assay with COLO 205 colon, 97.6%.

With `CCOC(=O)c1ccc(NC(C)=O)o1`, the growth is 105% in the assay on NCI-H23 lung; 95% with NCI-H226 lung; 108% in the assay on NCI-H322M lung; 86.3% in the assay on HOP-62 NSCLC; 87.2% with NCI-H460 lung; 103% in the assay on HOP-92 NSCLC. For the same molecule, the growth is 95.2% with NCI-H522 lung, 76.2% with A549/ATCC NSCLC, 105% with 786-0 renal and 106% in the assay with COLO 205 colon.

Take `C=CCS(C)(=O)=O`: the growth with NCI-H23 lung is 106%; in the assay with NCI-H226 lung, 96.7%; in the assay with NCI-H322M lung it was 102%; in the assay on HOP-62 NSCLC, 87.3%; in the assay with NCI-H460 lung it was 105%; with HOP-92 NSCLC, 99.4%. In addition, the growth in the assay with NCI-H522 lung is 92.8%; with A549/ATCC NSCLC, 92.9%; with 786-0 renal it was 99.4%; in the assay on COLO 205 colon, 96.5%.

`COc1cc(C(=O)N2CCN(c3ccccc3)CC2)c2ccccc2n1`: the growth is 21.2% with NCI-H23 lung; 37.3% with NCI-H226 lung; 44.3% with NCI-H322M lung; 41.1% in the assay with HOP-62 NSCLC; 8.4% (active) in the assay with NCI-H460 lung; 62.3% with HOP-92 NSCLC. The growth with NCI-H522 lung is -7.75% (active); in the assay with A549/ATCC NSCLC, 25.3%; in the assay on 786-0 renal it was 26%; in the assay on COLO 205 colon it was -44.9% (active).

As to `CCOC(=O)/C(C)=C\c1ccc(OC)c(OC)c1`, the growth with NCI-H23 lung was 98.1%; in the assay with NCI-H226 lung, 100%; in the assay on NCI-H322M lung, 101%; with HOP-62 NSCLC, 105%; in the assay with NCI-H460 lung, 102%; in the assay on HOP-92 NSCLC, 93.6%. In addition, the growth with NCI-H522 lung is 107%; with A549/ATCC NSCLC, 101%; with 786-0 renal it was 95.5%; in the assay on COLO 205 colon, 105%.

As to `CC(=O)C1C(=O)C(=O)N(c2ccc(Cl)c(Cl)c2)C1=O` (stereo not given), the growth in the assay on NCI-H23 lung was 90.3%; with NCI-H226 lung, 106%; in the assay with NCI-H322M lung, 108%; in the assay on HOP-62 NSCLC, 89.3%; with NCI-H460 lung, 109%; in the assay with HOP-92 NSCLC, 116%. Besides, the growth is 103% in the assay on NCI-H522 lung, 113% in the assay on A549/ATCC NSCLC, 102% in the assay on 786-0 renal and 103% in the assay with COLO 205 colon.

For `Oc1ccc(CCC2CCNc3ccccc32)cc1` (stereo not given), the growth in the assay on NCI-H23 lung was 65.3%; in the assay with NCI-H226 lung it was 62.8%; in the assay with NCI-H322M lung, 91.1%; in the assay with HOP-62 NSCLC, 75.8%; in the assay on NCI-H460 lung, 83.8%; in the assay on HOP-92 NSCLC, 49.3%. For the same molecule, the growth in the assay on NCI-H522 lung was 68.8%; in the assay on A549/ATCC NSCLC, 52.1%; in the assay on 786-0 renal, 82.2%; in the assay with COLO 205 colon, 93.4%.

On to `Cc1ccc2nc(N)nnc2c1`, for which the growth in the assay with NCI-H23 lung was 94.6%; in the assay with NCI-H226 lung it was 103%; with NCI-H322M lung, 112%; in the assay with HOP-62 NSCLC, 105%; in the assay on NCI-H460 lung it was 112%; with HOP-92 NSCLC, 71.9%. Further, the growth in the assay with NCI-H522 lung was 99%; with A549/ATCC NSCLC, 109%; in the assay on 786-0 renal it was 98.4%; in the assay on COLO 205 colon it was 141%.

On to `Cc1cc(Nc2ccc3c(c2)OCO3)c2cc3c(cc2n1)OCO3`, for which the growth in the assay with NCI-H23 lung was 46%; in the assay on NCI-H226 lung it was 88%; with NCI-H322M lung, 57.5%; with HOP-62 NSCLC it was 17.9%; with NCI-H460 lung, 6.21% (active); in the assay with HOP-92 NSCLC, 10.4%. Further, the growth in the assay on NCI-H522 lung was -21.1% (active); in the assay with A549/ATCC NSCLC, 46.3%; in the assay on 786-0 renal, 18.9%; in the assay on COLO 205 colon, -21.3% (active).

For `NC(=S)N/N=C/c1ccc(OC(=O)COc2ccc(Cl)cc2)cn1`, the growth in the assay on NCI-H23 lung was 33.5%; in the assay on NCI-H226 lung, 93.5%; with NCI-H322M lung, 42.5%; with HOP-62 NSCLC, 53%; with NCI-H460 lung, 69.7%; in the assay on HOP-92 NSCLC it was 66.9%. The growth was 43.3% with NCI-H522 lung, 107% with A549/ATCC NSCLC, 32.5% in the assay on 786-0 renal and 84.7% in the assay on COLO 205 colon.

For `S=C(Sc1ccc(Cl)cc1)Sc1ccc(Cl)cc1`, the growth is 21.8% with NCI-H23 lung; -52.5% (active) with NCI-H226 lung; 106% in the assay with NCI-H322M lung; 47.9% with HOP-62 NSCLC; 67.1% in the assay on NCI-H460 lung; -4.66% (active) with HOP-92 NSCLC. Moreover, the growth was -83% (active) in the assay on NCI-H522 lung, 45.5% with A549/ATCC NSCLC, -14.5% (active) in the assay with 786-0 renal and -54% (active) with COLO 205 colon.

Take `CC(C)=CCC[C@@H](C)[C@H]1CC[C@@]2(C)C3=C(CC[C@]12C)[C@@]1(C)CC[C@H](O)C(C)(C)[C@@H]1CC3`: the growth is 113% with NCI-H23 lung; 104% in the assay on NCI-H226 lung; 122% with NCI-H322M lung; 107% in the assay with HOP-62 NSCLC; 107% in the assay with NCI-H460 lung; 97.8% in the assay on HOP-92 NSCLC. Further, the growth with NCI-H522 lung is 95%; in the assay with A549/ATCC NSCLC, 97.7%; in the assay on 786-0 renal it was 101%; with COLO 205 colon it was 110%.
